Drawing on PubChem BioAssay (NCATS), this text covers Potency and outcome for 29 compounds.

Inconclusive results are not listed. Calls of active or inactive are those of the source. Calls come from the whole dose curve; as a rule, active = well fitted curve in the direction sought with a large enough effect; inconclusive = small, poorly fitted or top-dose-only effect, or another doubt; inactive = no such curve, though single readings can be large; an effect the other way counts as inactive or inconclusive.

Assay [1] is described as follows: qHTS to identify inhibitors of the type 1 interferon - major histocompatibility complex class I in skeletal muscle: primary screen against the NCATS LOPAC collection (AID 1347405).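 Note: human myoblasts with HiBiT tag on endogenous HLA-B stimulated by IFN-beta; lytic HiBiT luminescence reporting HLA-B protein level.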 The method, boiled down: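 HLA-B HiBiT myoblasts, IFN-b 4 ng/ml, dexamethasone-free medium; compounds 7-pt 1:4.3 titration, top 46 uM final; 24 h at 37 C; Nano-Glo HiBiT lytic reagent, 10 min RT, luminescence.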

Assay [2] can be described thus: qHTS to identify inhibitors of the type 1 interferon - major histocompatibility complex class I in skeletal muscle: primary screen against the NCATS Pharmaceutical Collection (AID 1347407).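 Note: luminescence of HiBiT knocked into endogenous HLA-B as interferon-induced MHC class I level.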 A digest of the protocol: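 Compounds […] were added to CRISPR-engineered HLA-B-HiBiT C25cl48 human myoblasts with 4.0 ng/ml IFN-beta. After 24 hrs at 37 C, cells were lysed and HiBiT luminescence measured.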

A short description of assay [3]: qHTS for inhibitors of adenylyl cyclases using a fission yeast platform: a pilot screen against the NCATS LOPAC library (AID 1347410). A digest of the protocol: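 GFP from fbp1-GFP reporter, read by Acumen laser cytometry, indicates AC inhibition in fission yeast expressing AC9, GNAS and PDE4D2. Cells grown 18 h in the dark at 30C with compounds, final up to 57 uM.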

The target in assay [4] is Protein phosphatase 1D (Homo sapiens) (UniProt O15297). In words: RapidFire Mass Spectrometry qHTS Assay for Modulators of WT P53-Induced Phosphatase 1 (WIP1) (AID 1347424).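 Note: amount of dephosphorylated VEPPL-S-QETFS peptide product formed by WIP1; series mostly up to about 63 µM.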 The method, boiled down:
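Mass-spectrometric measurement of dephosphorylated peptide after a 5 min room-temperature reaction of 10 nM WIP1 with 2 uM phosphopeptide, following 1 h compound preincubation in 30 mM MgCl2 buffer.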

Assay [5] has the same target. The assay is described as follows: Rhodamine-PBP qHTS Assay for Modulators of WT P53-Induced Phosphatase 1 (WIP1) (AID 1347425). The method, boiled down:
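WIP1 (5 nM final) was preincubated with compound for 1 hour at room temperature. It then dephosphorylated 10 uM VEPPL-pS-QETFS peptide in Tris-HCl pH 7.5 with 30 mM MgCl2. Released Pi was detected by 10 uM Rh-PBP fluorescence (ex 525/em 598 nm) read at 1-min intervals for 11 min, as delta f1 - f0.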

Assay [6] in a line: Validation qHTS assay for inhibitors of Activation Induced Cytidine Deaminase (AID): UDG Counterscreen signal (AID 1347427). A digest of the protocol:
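Fluorescence at 560 nm excitation, 665 nm emission reports UDG signal after 250 mM NaOH (2x) addition and 30 min. Enzymes (AID 1 uM, UDG 2 U/mL, at 4/3x) preincubated 10 min with compound, then 4 h with 4x 250 nM DJC20/DJC23 substrate at room temperature.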

Assay [7] concerns the target Single-stranded DNA cytosine deaminase (Homo sapiens) (UniProt Q9GZX7). The assay is described as follows: Validation qHTS assay for inhibitors of Activation Induced Cytidine Deaminase (AID): AID signal (AID 1347429). The method, boiled down:
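AID+UDG coupled FRET deamination; cpds up to 114 uM final; DJC20/DJC23 substrate, 4 hr RT; NaOH stop, 30 min RT; read Ex 540/Em 590.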

The nature of assay [8]: Primary qHTS for inhibitors of La Crosse Virus (LACV) - induced cell death in SH-SY5Y cells (AID 1508616). Note: potency is the fitted concentration of half-maximal effect. The method, boiled down: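 Cytopathicity rescue screen: compounds pinned onto SH-SY5Y cells, which are then infected with LACV (MOI 0.01) and held 6 days at 37C. Percent activity is scaled between infected DMSO control and uninfected DMSO control.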
In assay [9] the target is Calcium and integrin-binding protein 1 (Homo sapiens) (UniProt Q99828). The assay is described as follows: Validation qHTS for Identification of Calcium Integrin Binding protein 1 (CIB1) Competitor (AID 1508618). A digest of the protocol: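 Fluorescence polarization with 1 uM CIB1-GST and 100 nM FITC-alphaIIb peptide in HEPES pH 7.4, NaCl, 5 mM CaCl2, Tween20. Compounds at up to 114 uM final, preincubated with protein 15 min; read after 15 min more at RT.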
Sequence of Calcium and integrin-binding protein 1 (Homo sapiens) (Q99828 whole entry, looked up): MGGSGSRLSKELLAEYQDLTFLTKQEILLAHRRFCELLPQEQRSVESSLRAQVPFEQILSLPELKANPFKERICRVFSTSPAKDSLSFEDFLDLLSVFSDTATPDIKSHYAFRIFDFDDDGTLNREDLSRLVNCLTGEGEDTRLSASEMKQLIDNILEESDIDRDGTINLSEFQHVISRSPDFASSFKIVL

The target is the same in assay [10]. The assay is described as follows: Primary qHTS for Identification of Calcium Integrin Binding Protein 1 (CIB1) Competitor (AID 1508620).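 Note: GST tagged CIB1 binding a fluorescein labelled alphaIIb integrin peptide tracer; top concentration of the series differs between compounds.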 A digest of the protocol: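 Fluorescence polarization competition: CIB1-GST (1 uM final) preincubated with compound 15 min at room temperature, then FITC-labeled alphaIIb peptide (100 nM final) added for another 15 min. Polarization read at Ex 480/Em 540.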

Sequence of Single-stranded DNA cytosine deaminase (Homo sapiens) (Q9GZX7 whole entry, looked up): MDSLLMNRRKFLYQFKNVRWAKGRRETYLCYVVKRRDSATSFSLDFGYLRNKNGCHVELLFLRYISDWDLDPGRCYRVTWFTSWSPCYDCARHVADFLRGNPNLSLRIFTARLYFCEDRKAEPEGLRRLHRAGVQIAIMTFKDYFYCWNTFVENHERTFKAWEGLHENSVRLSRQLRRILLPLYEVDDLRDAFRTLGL
Sequence of Protein phosphatase 1D (Homo sapiens) (O15297 whole entry, looked up): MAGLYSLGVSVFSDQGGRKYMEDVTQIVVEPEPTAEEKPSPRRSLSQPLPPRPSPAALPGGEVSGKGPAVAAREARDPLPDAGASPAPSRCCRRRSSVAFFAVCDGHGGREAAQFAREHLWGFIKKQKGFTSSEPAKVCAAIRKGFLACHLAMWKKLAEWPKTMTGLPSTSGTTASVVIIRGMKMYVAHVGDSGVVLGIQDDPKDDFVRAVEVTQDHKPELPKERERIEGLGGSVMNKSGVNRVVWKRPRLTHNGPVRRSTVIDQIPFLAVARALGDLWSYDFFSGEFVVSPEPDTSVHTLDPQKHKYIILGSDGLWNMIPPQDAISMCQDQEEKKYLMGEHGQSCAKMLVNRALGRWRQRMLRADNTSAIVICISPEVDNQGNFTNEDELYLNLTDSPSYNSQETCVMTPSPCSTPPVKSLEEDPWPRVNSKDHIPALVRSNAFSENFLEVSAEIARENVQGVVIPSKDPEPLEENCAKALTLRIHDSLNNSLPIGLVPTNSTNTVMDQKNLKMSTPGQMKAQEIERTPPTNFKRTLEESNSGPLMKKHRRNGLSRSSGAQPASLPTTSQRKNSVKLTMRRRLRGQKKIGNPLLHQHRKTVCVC

Regarding `CCC1C(=O)OCC1Cc1cncn1C` (stereo unspecified), the Potency entry in assay [1], in assay [2], in [4], in assay [6], in assay [7] and in [8] was “inactive” each time. For the same compound, in [10], the Potency result is “inactive”. For the same compound, the compound was classed as inactive in [3], in assay [5] and in assay [9].

Take `CC(C)CC(NP(=O)(O)O[C@@H]1O[C@@H](C)[C@H](O)[C@@H](O)[C@H]1O)C(=O)NC(Cc1c[nH]c2ccccc12)C(=O)O` (stereo partly specified): the Potency result in assay [1], in assay [6], in assay [7] and in assay [8] was “inactive” throughout. The compound was classed as inactive in assay [3] and in assay [9].

Consider `O=C(CCCCCN1CCN(c2ccccc2-c2ccccc2)CC1)NC1CCCc2ccccc21` (stereo unspecified), for which the Potency result in assay [1], in assay [6] and in assay [7] was “inactive” throughout. The compound was called inactive in assay [3].

In the case of `NC[C@H]1O[C@@H](n2cnc3c(N)ncnc32)[C@H](O)[C@@H]1O`, the Potency result in [1], in [6], in assay [7] and in assay [8] was “inactive” throughout. Besides, the outcome in assay [3] and in assay [9] was inactive.

Take `O=C(/C=C/c1ccc(O)c(O)c1)OCCc1ccccc1`: the Potency result in assay [1], in [6] and in assay [7] was “inactive” throughout. The result in assay [3] and in [9] was inactive. In addition, the Potency in assay [8] is 0.631 µM (active).

Regarding `CNC(=O)[C@H]1O[C@@H](n2cnc3c(NCc4ccc(N)cc4)ncnc32)[C@H](O)[C@@H]1O`, the Potency result in [1], in assay [6], in assay [7] and in [8] was “inactive” in each case. The call in assay [3] and in assay [9] was inactive.

Consider `Nc1nc(Nc2ccccc2)nc2c1ncn2[C@@H]1O[C@H](CO)[C@@H](O)[C@H]1O`, for which the Potency result in assay [1], in assay [6], in assay [7] and in assay [8] was “inactive” in each case. Also, the result in assay [3] and in assay [9] was inactive.

Regarding `CSc1nc(N)c2ncn([C@@H]3O[C@H](COP(=O)(O)OP(=O)(O)OP(=O)(O)O)[C@@H](O)[C@H]3O)c2n1`, the Potency entry in [1], in assay [6], in assay [7] and in assay [8] was “inactive” each time. Besides, the compound was classed as inactive in [3] and in assay [9].

For the compound `Fc1cccc(/C=N/N=C/c2cccc(F)c2)c1`, the Potency result in assay [1], in assay [6], in [7] and in assay [8] was “inactive” each time. Besides, the call in [3] and in assay [9] was inactive.

`N#C/C(=C\c1ccc(O)c(O)c1)C(=O)c1ccc(O)c(O)c1`: the Potency result in assay [1], in [6], in assay [7] and in assay [8] was “inactive” each time. The call in [3] and in assay [9] was inactive.

On to `OCC1O[C@H](O)C(Cl)C(O)C1O` (stereo partly specified), for which the Potency entry in assay [1], in assay [6], in assay [7] and in [8] was “inactive” in each case. The result in assay [3] and in assay [9] was inactive.

With `Nc1nc(SCc2ccc([N+](=O)[O-])cc2)c2ncn([C@@H]3O[C@H](CO)[C@@H](O)[C@H]3O)c2n1`, the Potency result in assay [1], in [6], in assay [7] and in assay [8] was “inactive” throughout. The outcome in assay [3] and in assay [9] was inactive.

Consider `Nc1nc(Cl)nc2c1ncn2[C@@H]1O[C@H](CO)[C@@H](O)[C@H]1O`, for which the Potency entry in [1], in assay [6], in [7] and in assay [8] was “inactive” throughout. In addition, the call in assay [3] and in assay [9] was inactive.

Regarding `NC(=O)C1=CN(C2OC(COP(=O)(O)OP(=O)(O)OC[C@H]3O[C@@H](n4cnc5c(N)ncnc54)[C@H](OP(=O)(O)O)[C@@H]3O)C(O)C2O)C=CC1` (stereo partly specified), the Potency result in assay [1], in assay [6], in assay [7] and in assay [8] was “inactive” each time. For the same compound, the compound was classed as inactive in assay [3] and in [9].

With `CO/N=C(\C(=O)N[C@@H]1C(=O)N2C(C(=O)O)=C(COC(C)=O)CS[C@H]12)c1csc(N)n1`, the Potency entry in assay [1], in [6], in assay [7] and in assay [8] was “inactive” each time. The outcome in [3] and in [9] was inactive.

`Cc1cc(NC2CCCCC2)nc(-n2nc(C)cc2C)n1`: the Potency result in assay [1], in assay [6], in assay [7] and in assay [8] was “inactive” each time. In addition, the call in [3] and in [9] was inactive.

With `O=[N+]([O-])c1ccc(CSc2ncnc3c2ncn3[C@@H]2O[C@H](CO)[C@@H](O)[C@H]2O)cc1`, the Potency result in assay [1], in assay [6], in assay [7] and in assay [8] was “inactive” each time. Besides, the outcome in assay [3] and in assay [9] was inactive.

For the compound `Oc1ccc(C2CNCc3sccc32)cc1O` (stereo unspecified), the Potency entry in [1], in assay [6], in assay [7] and in [8] was “inactive” throughout. The compound was classed as inactive in [3] and in assay [9].

Take `O=C(O)c1cc([N+](=O)[O-])ccc1NCCCc1ccccc1`: the Potency entry in [1], in assay [6], in assay [7] and in assay [8] was “inactive” in each case. Besides, the result in assay [3] and in assay [9] was inactive.

Take `Nc1ncnc2c1ncn2[C@@H]1O[C@H](COP(=O)(O)OP(=O)(O)OP(=O)(O)OP(=O)(O)OC[C@@H]2O[C@H](n3cnc4c(N)ncnc43)[C@@H](O)[C@H]2O)[C@@H](O)[C@H]1O`: the Potency result in assay [1], in [6], in [7] and in [8] was “inactive” in each case. The outcome in assay [3] and in assay [9] was inactive.

Consider `NCCCCCCCCCCN`, for which the Potency entry in [1], in assay [6], in assay [7] and in assay [8] was “inactive” each time. The call in assay [3] and in assay [9] was inactive.

Take `O=C(O)CC[C@@H](C(=O)O)N1C(=O)c2ccccc2C1=O`: the Potency entry in assay [1], in [6], in [7] and in assay [8] was “inactive” throughout. The call in [3] and in [9] was inactive.

With `S=C(S)OC1CC2CC1C1CCCC21` (stereo unspecified), the Potency result in assay [1], in assay [6], in assay [7] and in assay [8] was “inactive” in each case. The compound was called inactive in assay [3] and in assay [9].

For the compound `C=CC(N)CCC(=O)O` (stereo unspecified), the Potency result in assay [1], in assay [6], in [7] and in assay [8] was “inactive” in each case. Also, the call in assay [3] and in assay [9] was inactive.

Turning to `CCCCCCCCc1ccc(-c2ccc(C(=O)O)cc2)cc1`, the Potency result in [1], in assay [6], in [7] and in assay [8] was “inactive” throughout. The result in assay [3] and in assay [9] was inactive.

On to `NC(N)=NC(=O)c1nc(Cl)c(N2CCCCCC2)nc1N`, for which the Potency entry in assay [1], in [6], in assay [7] and in assay [8] was “inactive” throughout. The outcome in [3] and in [9] was inactive.

Turning to `CC(=O)N[C@H](C(=O)O)C(C)(C)SN=O`, the Potency entry in [1], in assay [6], in [7] and in assay [8] was “inactive” throughout. In addition, the call in assay [3] and in assay [9] was inactive.

Consider `O=C(O)c1cc(=O)c2c(Cl)cc(Cl)cc2[nH]1`, for which the Potency result in assay [1], in assay [6], in assay [7] and in assay [8] was “inactive” in each case. The result in [3] and in assay [9] was inactive.

As for `CN1CCc2cc(NC(=O)Nc3cccnc3)ccc21`, the Potency entry in [1], in assay [6], in assay [7] and in assay [8] was “inactive” each time. For the same compound, the call in assay [3] and in [9] was inactive.
